This passage reports growth results from PubChem BioAssay (NCI).

SMILES strings stand for the structures. This is part of a sample that, as a whole, favours compounds with a hit. Of some 83,000 tested, about 20% had one in any assay.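 How to read the values: 0–100, growth inhibition (40 = 60% inhibited); 0, no net growth; -100 to 0, cell death (-40 = 40% of starting cells died; -100 = all dead).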 A number with no mark means an inactive call. Activity calls are given as the source filed them. The calls were made as follows: active = growth percent below 10; inactive = the rest.

The test system of the assay is MDA-MB-468 breast. Put plainly: NCI-60 one-dose screen, 48 h (100 = growth as untreated, 0 = no growth, -100 = all killed). As to conditions: 10 µM unless noted.
Regarding `COc1cccc(-c2nc3sccn3c2-c2ccnc(NCCCNS(=O)(=O)c3cccc(F)c3)c2)c1`, the growth is 8.57% (active).
In the case of `N#C/C(=C\c1ccc2c(c1)OCO2)n1nnc2cc(F)c(F)cc21` it was 6.05% (active).
In the case of `COc1cc(C2CC(c3cccc(Nc4ccncc4)c3)=NN2c2ccccc2)cc(OC)c1OC` (centres undefined) it was 25.8%; in that of `Cc1ccc(NS(=O)(=O)c2cc(C)ccc2C)cc1`, 0.244% (active).
